Inconclusive results are not listed. Entries that show only a call come without a potency. The source made the active and inactive calls. Calls follow the shape of the full dose curve.
biological target: Atrial natriuretic peptide receptor 2 (Homo sapiens) (UniProt P20594); assay: Natriuretic polypeptide receptor (hNpr2) antagonism - Pilot subtype selectivity assay (AID 1347050); details: NPR2-expressing cells, cGMP antagonist-mode read-out; series mostly up to 38.3 µM
Protocol: F. Fan, B. F. Binkowski, B. L. Butler, P. F. Stecha, M. K. Lewis, K. V. Wood, Novel genetically encoded biosensors using firefly luciferase. ACS Chem Biol 3, 346-351 (2008).
PROTOCOL TABLE (as described by Inglese J, Shamu CE and Guy RK. 2007)
SEQUENCE No. (e.g., 1, 2, 3, etc.); […] (e.g., Cells, Incubation, Reagent, etc.); VALUE and DESCRIPTION.
1. Cells. Seed 1500 HEK293 cGMP-sensor cells expressing hNpr2 per well in 4uL into Greiner 1536-well white/solid bottom high base, TC plates.
2. Incubation. Incubate plated cells at 37C in 5% CO2, 95% RH overnight.
3. Reagent. Add 1uL per well GloSensor reagent from Promega (2% final concentration) or CO2 independent media vehicle control to respective columns of Greiner 1536-well plates.
4. Incubation. Incubate plated cells at ambient temperature for 2 h., protect from light.
5. Compounds. Library compounds and DMSO vehicle control added at 23nL per well, transferred by Pin Tool.
6. Incubation. Incubate plated cells for 30 min. at ambient temperature, protect from light.
7. Detector. GloSensor baseline pre-read luminescence measured using CCD-based camera (Viewlux).
8. Compound. Add 1uL of hNppC peptide to 1 nM final concentration to stimulate hNpr2 or CO2 independent media as vehicle control.
9. Incubation. Incubate treated cells at ambient temperature for 20 min., protect from light.
10. Detector. GloSensor post-hNppC luminescence measured using CCD-based camera (Viewlux).
NOTES (numbers refer to Sequence numbers above)
1. HEK293 cells expressing hNpr2 and GIP/pGS-40F were grown to 85-95% confluence (48-72 h) in T175 culture flasks (CO2 independent media supplemented with 10% FBS, 1% Pen/Strep antibiotics, and 1 ug/mL puromycin). Trypsinize and harvest cells from T175 culture flasks and filter through 40 um cell strainer. Cells counted with Invitrogen Countess (30,000,000 - 50,000,000 cells/flask). Cells diluted to a final concentration of 375 cells/uL in CO2 independent media and a Millipore multidrop used to dispense 1500 cells per well (4uL/well) into 9 x1536-well Greiner White/Solid bottom, high base tissue-culture treated (TC) plates and one Aurora 1536-well Black/Clear bottom, low base, TC plate (for visual inspection of cell health throughout the duration of the assay).
2. Cells incubated for 24 h. at 37C in 95% RH incubator with metal lid having gas-exchange holes.
3. Prepare GloSensor Reagent (Promega): Reconstitute GloSensor luciferase substrate by adding 8.2mL Hepes buffer to 250mg substrate, mix well, protect from light and stored at -80C. Prepare a fresh 12% GloSensor solution in CO2 independent supplemented plating media (see above). Mix well and store at ambient temperature, protected from light. 1uL 12% GloSensor Luciferase Reagent added (2% final concentration) to respective columns of 9 x 1536-well Greiner plate with BioRaptr, 1uL CO2 independent plating media added to respective columns as vehicle control with BioRaptr.
4. Cells incubated for 2 h. at ambient temperature, protected from light with metal lid having gas-exchange holes.
5. 23nL of LOPAC1280 library compounds (7 plates) or DMSO vehicle control transferred to 9 Greiner white/solid bottom high base, TC plates in 7 interplate 1:5 titrations (see Yasgar, A. et al. 2008) with Pintool. Two of the 9 plates are DMSO-only in compound field at beginning and end of compound library-treated plates.
6. Cells incubated for 30-50 min. at ambient temperature protected from light with metal lid having gas-exchange holes.
7. Read cellular baseline GloSensor luminescence in presence of test library compounds on the ViewLux [Exposure = 10 s.; Gain = High; Speed = Slow; and Binning = 2X.]
8. hNppC peptide agonist solution prepared at 1 mM (in H2O) stock concentration. From this a working dilution was prepared at 6 nM in CO2 Independent media. […]
Potency is read from the fitted curve at half-maximal effect.

Atrial natriuretic peptide receptor 2 (Homo sapiens), sequence (P20594 whole entry, looked up): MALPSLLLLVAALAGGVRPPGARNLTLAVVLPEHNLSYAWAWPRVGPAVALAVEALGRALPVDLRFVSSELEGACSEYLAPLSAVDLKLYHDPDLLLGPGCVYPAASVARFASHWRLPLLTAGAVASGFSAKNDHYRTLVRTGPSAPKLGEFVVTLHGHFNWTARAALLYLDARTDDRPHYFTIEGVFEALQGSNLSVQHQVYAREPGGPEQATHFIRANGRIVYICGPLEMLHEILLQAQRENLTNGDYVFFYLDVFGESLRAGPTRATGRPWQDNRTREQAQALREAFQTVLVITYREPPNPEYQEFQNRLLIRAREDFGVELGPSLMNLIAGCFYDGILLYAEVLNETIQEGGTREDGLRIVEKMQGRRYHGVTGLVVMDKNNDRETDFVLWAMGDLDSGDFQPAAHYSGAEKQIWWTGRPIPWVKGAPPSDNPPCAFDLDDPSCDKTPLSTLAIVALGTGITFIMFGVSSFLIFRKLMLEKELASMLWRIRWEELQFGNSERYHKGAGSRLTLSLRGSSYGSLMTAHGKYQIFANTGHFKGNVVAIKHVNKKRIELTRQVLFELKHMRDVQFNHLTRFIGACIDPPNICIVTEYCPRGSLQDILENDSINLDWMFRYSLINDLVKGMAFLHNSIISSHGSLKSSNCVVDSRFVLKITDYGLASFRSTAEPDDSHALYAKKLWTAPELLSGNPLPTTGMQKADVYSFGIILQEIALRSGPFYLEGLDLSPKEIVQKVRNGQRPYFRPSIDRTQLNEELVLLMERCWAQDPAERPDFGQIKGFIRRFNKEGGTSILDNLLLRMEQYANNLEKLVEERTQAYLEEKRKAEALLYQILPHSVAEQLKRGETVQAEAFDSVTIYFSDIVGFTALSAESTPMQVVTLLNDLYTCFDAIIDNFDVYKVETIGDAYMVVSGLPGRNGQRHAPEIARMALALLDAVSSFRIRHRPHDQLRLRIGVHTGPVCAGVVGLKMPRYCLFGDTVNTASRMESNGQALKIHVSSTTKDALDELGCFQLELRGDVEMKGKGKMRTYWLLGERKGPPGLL

Row | SMILES | Potency
1 | C#CCN(C)Cc1ccccc1 | inactive
2 | COC(=O)C1=C(C)NC(C)=C(C(=O)OC)C1c1ccccc1[N+](=O)[O-] | 13.1 µM (active)
3 | CCN(CC)CCOC(=O)C1(C2CCCCC2)CCCCC1 | inactive
4 | NC1CCN(c2cccc(Cl)n2)CC1 | inactive
5 | COCCOC(=O)C1=C(C)NC(C)=C(C(=O)OC/C=C/c2ccccc2)C1c1cccc([N+](=O)[O-])c1 (centres undefined) | inactive
6 | CC[C@H]1CN2CCc3cc(OC)c(OC)cc3[C@@H]2C[C@@H]1C[C@H]1NCCc2cc(OC)c(OC)cc21 | inactive
7 | CCN(CC)CCNC(=O)c1cc(Cl)c(N)cc1OC | inactive
8 | CCN(CC)C(C)CN1c2ccccc2Sc2ccccc21 (centres undefined) | inactive
9 | OCc1cc(C(O)CNCCCCCCOCCCCc2ccccc2)ccc1O (centres undefined) | inactive
10 | CNCC(O)c1ccc(O)c(O)c1 (centres undefined) | inactive
11 | C[C@](N)(Cc1ccc(O)cc1)C(=O)O | inactive
12 | CN(C)CCOC(C)(c1ccccc1)c1ccccn1 (centres undefined) | inactive
13 | NC(N)=NCCC[C@H](N)C(=O)O | inactive
14 | CC(C)(C)c1onc(OCP(=O)(O)O)c1CC(N)C(=O)O (centres undefined) | inactive
15 | C[C@]12CC[C@@H]3c4ccc(O)cc4CC[C@H]3[C@@H]1CCC2=O | inactive
16 | CC1=C(CC(=O)O)c2cc(F)ccc2/C1=C\c1ccc(S(C)(=O)=O)cc1 | inactive
17 | Nc1ncnc2c1ncn2[C@@H]1O[C@H](CO)[C@@H](O)[C@H]1O | inactive
18 | COc1ccc(Cl)cc1C(=O)NCCc1ccc(S(=O)(=O)NC(=O)NC2CCCCC2)cc1 | inactive
19 | N=c1c[n+](N2CCOCC2)[n-]o1 | inactive
20 | CC(C)C(=O)c1c(C(C)C)nn2ccccc12 | inactive

Row | SMILES | Potency
21 | CCCn1cnc2c1c(=O)n(CCCCC(C)=O)c(=O)n2C | inactive
22 | CN(C)CCCN1c2ccccc2Sc2ccc(Cl)cc21 | 14.7 µM (active)
23 | CC1=C(CC(=O)O)c2cc(F)ccc2/C1=C\c1ccc(S(C)=O)cc1 (centres undefined) | inactive
24 | OCCN1CCN(CCCN2c3ccccc3Sc3ccc(Cl)cc32)CC1 | 16.5 µM (active)
25 | CCCCCCCCCCCCCCCC(=O)NCCO | inactive
26 | NC(=O)c1ncn([C@@H]2O[C@H](CO)[C@@H](O)[C@H]2O)n1 | inactive
27 | CN(C)CCCN1c2ccccc2CCc2ccccc21 | 16.5 µM (active)
28 | C[C@]12C[C@H](O)[C@H]3[C@@H](CCC4=CC(=O)CC[C@@]43C)[C@@H]1CC[C@@H]2C(=O)CO | inactive
29 | CNC(=O)Oc1ccc2c(c1)[C@]1(C)CCN(C)[C@@H]1N2C | inactive
30 | CCN(CC)CCCC(C)Nc1c2ccc(Cl)cc2nc2ccc(OC)cc12 (centres undefined) | inactive
31 | Cc1cc(N)c2ccccc2[n+]1CCCCCCCCCC[n+]1c(C)cc(N)c2ccccc21 | inactive
32 | CC(C)(C)[C@]1(O)CCN2C[C@H]3c4ccccc4CCc4cccc(c43)[C@@H]2C1 | inactive
33 | CC(=O)OCC(=O)[C@@]1(O)CC[C@H]2[C@@H]3CCC4=CC(=O)CC[C@]4(C)[C@H]3C(=O)C[C@@]21C | inactive
34 | CC(C)NC[C@H](O)c1ccc(O)c(O)c1 | inactive
35 | CC(C(O)c1ccc(O)cc1)N1CCC(Cc2ccccc2)CC1 (centres undefined) | inactive
36 | CC1=C(/C=C/C(C)=C/C=C/C(C)=C/C(=O)O)C(C)(C)CCC1 | inactive
37 | CC(CN1c2ccccc2Sc2ccccc21)N(C)C (centres undefined) | inactive
38 | Nc1cc(=O)[nH]c(N)n1 | inactive
39 | O=C1N=C(O)CN1/N=C/c1ccc(-c2ccc([N+](=O)[O-])cc2)o1 | inactive

Source: PubChem BioAssay (NCATS)
